Hits are enriched below; roughly 11% of the tested compounds scored in any of these assays.
Autophagy mod = autophagy modulation, high-content screen. MEF GFP-LC3 puncta imaging; test concentration mostly 10 µM. calls only at 10 µM (by protocol). 190,000 compounds, 0.98% hits;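 active = percentage of spot-positive cells more than 3 SD above its plate mean, without a fluorescence outlier flag or 80% toxicity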;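 also: spot-positive cell cutoff set from DMSO-treated cells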
Ins promoter up = MIN6 insulin promoter up-regulation; MIN6 insulin promoter-GFP reporter, high-content imaging; active compounds read high; z-score at 5 µM; 190,000 compounds, 0.3% hits;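 active = z-score above 3 at 5 µM with at least 500 cells counted in the well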
WT yeast gro inh = growth inhibition of WT yeast, mitochondrial fusion screen; mitochondrial fusion phenotypic screen, WT strain; inhibition, % at 10 µM; 190,000 compounds, 2.1% hits; AID 1362; in the data active = inhibition above about 58%; tested in S. cerevisiae
L major viab = Leishmania major promastigote growth inhibition. Leishmania major promastigotes, resazurin fluorescence viability. inhibition, % at 10 µM. 200,000 compounds, 9% hits. AID 1063; in the data active = inhibition above about 50%;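 also: promastigotes grown with compound for 44 hours at 28 °C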
INS promoter inh = TRM-6 insulin promoter activity inhibition; 130,000 compounds, 0.9% hits; inhibition, % at 2 µM; TRM-6 cells (human fetal islet line), insulin promoter-eGFP reporter, imaging; reporter expression induced with tamoxifen;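 active = inhibition above the mean plus 3 SD, with well images judged a real hit on visual review, cut at about 60% in these data, passing the limit was not always enough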
An asterisk follows results filed as active; i = inactive; ? = inconclusive; . = not tested or not shown; + = active, no number.

SMILES	Autophagy mod	Ins promoter up	WT yeast gro inh	L major viab	INS promoter inh
CN(Cc1cn(C)nc1-c1ccc(Oc2ccccc2)cc1)Cc1cnc2ccccn12	i	-1.7	47	78*	.
CCCCN(C)CCNC(=O)C(=O)c1c(C)[nH]c2ccccc12	i	0.23	-16	4	-27
COc1ccccc1N(CC(O)Cn1c2ccccc2c2ccccc21)S(=O)(=O)c1ccccc1 (stereo not drawn)	i	-0.96	28	54*	-6
C/C=C/c1ccc(OCCOc2cc(C=O)ccc2OC)c(OC)c1	i	-0.31	5	85*	.
COCCNC(=S)NNc1cccc(C(=O)O)c1	i	-0.42	7	-3	9
O=C(CCN1CCN(c2ccccc2)CC1)N/N=C/c1ccccc1OC(F)F	+	0.01	1	5	.
COc1ccc(/C=C2\NC(=O)C(C=NCc3ccccc3)=C2O)cc1	i	0.62	-3	58*	39
CCN(CC)CCCN1C(=O)c2oc3ccccc3c(=O)c2C1c1cccc(OC)c1OC (stereo not drawn)	i	-0.6	-25	10	14
O=C(Cc1ccccc1)NCCc1ccc(Cl)cc1Cl	i	-0.47	-13	54*	-21
N=c1n(Cc2ccccc2)c2ccccc2n1CC(O)COc1ccccc1 (stereo not drawn)	i	-2.4	32	100*	-21
Cc1ccc(OCc2ccc(C(=O)NCc3cccnc3)cc2)cc1C	i	-0.11	6	11	.
Nc1nc(NCC2CCCO2)nc(Nc2ccccc2)c1[N+](=O)[O-] (stereo not drawn)	i	-0.33	-1	14	32
CCNC(=S)Nc1cc(OC)c(NC(=O)c2ccco2)cc1OC	i	.	3	-3	3
NC(=O)c1ccc(N2CCCCC2)c(N2C(=O)C3CC=CCC3C2=O)c1 (stereo not drawn)	i	0.06	84*	-3	-11
COc1cc(CN(C2CCCCC2)S(=O)(=O)c2ccc(S(=O)(=O)N(C)C3CCCCC3)cc2)cc(OC)c1OC	i	0.07	-12	93*	11
Cc1cc(NC(=O)CN2CCC(n3nnc4cc(C(F)(F)F)ccc43)CC2)no1	i	-0.51	-5	36	.
Cc1cc(-c2n[nH]c(=S)n2/N=C/c2ccc(Cl)c([N+](=O)[O-])c2)n[nH]1	i	.	2	0	10
c1ccc(COc2cccc(CNn3cnnc3)c2)cc1	i	-0.12	14	16	28
COc1cc2c(C(=O)N3CCN(C)CC3)c(C)n(-c3ccccc3)c2cc1Br	i	-0.85	10	12	0
O=C(CN1N=C(c2ccc(Cl)cc2)CCC1=O)NCc1cccnc1	i	0.18	5	1	-42
Cc1c(Cl)cccc1Nc1nc(N)nc(CN2CCCCCC2)n1	i	0.42	-4	81*	30
Cc1ccc(NC(=O)C2CCCN2C(=O)NCc2ccccc2)cc1 (stereo not drawn)	i	-0.45	-4	-4	.
c1ccc(Cn2nnnc2C(c2cccnc2)N2CCN(C3CCCCC3)CC2)cc1 (stereo not drawn)	i	0.18	5	-8	4
CCCc1cc(=O)[nH]c(SCC(=O)c2ccc3c(c2)NC(=O)CO3)n1	.	1.2	.	.	.
CN(C)CCCCOc1ccc(Br)cc1Cl	i	-0.11	11	96*	-31
SMILES	Autophagy mod	Ins promoter up	WT yeast gro inh	L major viab	INS promoter inh
CCOC(=O)c1ccc(NC(=S)NCCc2ccccc2)cc1	i	-0.82	12	44	20
COc1ccccc1Cn1c(=O)c2ccccc2n2c(SCc3csc(C)n3)nnc12	i	0.28	17	5	.
Cc1cc(C(=O)CN2CCCC(C)C2)c(C)n1-c1ccc(F)cc1 (stereo not drawn)	i	-0.15	-13	73*	.
COc1cc([N+](=O)[O-])ccc1N1C(=O)C2C3C=CC(C4CC34)C2C1=O (stereo not drawn)	i	-0.34	6	4	-6
COc1ccc(-n2cc(-c3ccccc3)[n+]3c2CCCCC3)cc1	i	?	-8	100*	.
CC1CCC2=NN(C(=O)c3ccco3)C(O)(C(F)(F)F)C2C1 (stereo not drawn)	i	-0.17	0	1	.
CCOc1ccc(-c2nn(-c3ccccc3)cc2/C=C(\C#N)S(=O)(=O)c2ccccc2)cc1C	i	-0.31	-11	64*	-10
N#CC(Sc1ccccn1)c1ccc(Cl)cc1 (stereo not drawn)	i	2.2	73*	-3	6
CCOC(=O)N1CCN(CC(=O)Nc2ccc(Oc3ccccc3)cc2)CC1	i	-0.66	.	97*	29
Fc1ccc(CCNC(=S)Nc2ccc(F)cc2)cc1	i	-0.01	19	21	.
Cc1ccc(OCC(O)CNCc2ccccc2)cc1C (stereo not drawn)	.	0.06	.	.	.
COc1ccc(C(=O)C2CCCN(C3Cc4ccccc4C3)C2)c(OC)c1 (stereo not drawn)	i	0.4	16	94*	-60
CCn1cc(CNC(=O)c2c(-c3c(Cl)cccc3Cl)noc2C)c(C)n1	i	0.42	11	-3	23
COc1ccc(-n2c(C)cc(/C=C3\C(=O)NN(c4ccccc4)C3=O)c2C)cc1	i	-0.35	-4	-1	-193
CC1(C)CC(NCc2ccc3c(c2)OCO3)CCO1 (stereo not drawn)	i	-0.7	8	84*	-28
CC(=O)c1ccc(NC(=O)C2C3C=CC(C3=C(c3ccccc3)c3ccccc3)C2C(=O)O)cc1 (stereo not drawn)	i	-0.96	-9	52*	0
CCN(CC)N=Nc1ccc(S(=O)(=O)N2CCSC2C(=O)O)cc1 (stereo not drawn)	i	-0.23	-3	0	.
Cc1nc(Nc2cccc(C(C)O)c2)c2nnn(Cc3ccc(F)cc3)c2n1 (stereo not drawn)	i	0.41	1	26	25
CCOC(=O)c1[nH]c(C)c(C(=O)OCC(=O)N2CCc3ccccc32)c1C	i	.	2	-5	26
CCOC(=O)N1CCN(Cc2nc(C3CC3)no2)CC1	i	-0.26	-10	9	.
COc1ccc(Cn2c(=O)[nH]c3cc(C(=O)NCCCN4CCCCCC4)ccc3c2=O)cc1	i	-0.37	-21	-7	-17
OCC1(Cc2cccc(F)c2)CCN(Cc2ccc3cccc(F)c3n2)CC1	+	.	7	88*	.
CC(=O)Nc1nc(NC(=O)/C=C/c2ccccc2)n(-c2ccccc2)n1	i	-0.63	4	95*	6
CCOCCCNC(=O)NC12CC3CC(CC(C3)C1)C2	i	0.28	58*	-2	64
O=C(CSc1ccccc1)NCCCN1CCOCC1	i	0.55	-12	77*	0
CCOC(=O)c1ccc(NC(=O)CN2C(=O)NC3(CCCCCC3)C2=O)cc1	i	-0.22	7	91*	-67
COC(=O)C1=C(C)NC(C)=C(C(=O)OC)C1c1ccc(-c2cccc(Cl)c2Cl)o1	i	0.58	34	79*	.
CCOC(=O)N1CCN(C2OC(=O)c3ccccc32)CC1 (stereo not drawn)	i	-0.21	13	-5	-459
O=C(Nc1cn(-c2ccccc2)nc1-c1cccs1)c1ccco1	.	-0.27	15	0	.
O=C(O)c1ccc2cccnc2c1O	.	0.24	.	.	.

Screening results deposited in PubChem BioAssay by several laboratories.
